Hit rate of the full screen: of about 75,000 compounds, about 5,700 (7.6%) were called active. About 7% were inconclusive and are not listed. What follows is part of a selection rich in actives, with near analogues and random picks from the rest. A number with no mark means an inactive call. Calls follow the shape of the dose curve; as a rule, active = well fitted inhibition curve with a large enough effect; inconclusive = small, poorly fitted or top-dose-only effect; inactive = no such curve, though single readings can be large or run the other way.
Target: 3-hydroxyacyl-CoA dehydrogenase type-2 (Homo sapiens) (UniProt Q99714)
Assay: qHTS Assay for Inhibitors of HSD17B4, hydroxysteroid (17-beta) dehydrogenase 4; also: nearly all actives have a fitted effect of over 70% in size
Conditions: recombinant HSD17B10, NADH fluorescence kinetic; series mostly up to 57.1 µM; activity change, negative = inhibition: at the top concentration
Source text: Assay Overview: NIH Molecular Libraries Screening Centers Network [MLSCN] NIH Chemical Genomics Center [NCGC] Structural Genomics Consortium [SGC] Grant number: None HADH2: Hydroxyacyl-Coenzyme A dehydrogenase, type II, was supplied by researchers at the Structural Genomics Consortium, Oxford University lab (PI Udo Oppermann). The mitochondrial enzyme 17-hydroxysteroid dehydrogenase type 10 (HSD17-10) previously classified as type II hydroxyacyl-CoA dehydrogenase (HADH2) catalyzes the NAD+ dependent oxidation of a variety of substrates including acyl-CoAs, androgens and neurosteroids as well as bile acids(Shafqat N, Marschall HU, Filling C, et al. Biochemical Journal. 2003;376(Pt 1):49-60). […] The enzyme was produced by E.coli fermentation as His-tagged recombinant for the purpose of X-ray structure determination, and had been mass-spectrometry characterized. Inhibition of HADH2 activity was screened by utilizing beta-hydroxybutyryl coenzyme A as an electron donor and NAD+ as an electron acceptor/cofactor. An increase in the fluorescence intensity due to conversion of NAD+ to NADH was used to measure the enzyme activity.
Assay Protocol: Buffer: 100 mM Tris-HCl pH 9.0, containing 0.01 % Tween-20. Reagents/Controls: Buffer in columns 3 and 4 as negative control (no enzyme). Substrate/cofactor solution: 1 mM NAD+ and 90 uM beta-hydroxybutyryl coenzyme A (Sigma-Aldrich, St. Louis, MO) final concentrations dispensed throughout the plate. Enzyme: 20 nM HADH2 final concentration in columns 1, 2, 5-48. Column 1 is neutral (100% activity). Column 2 contained titration of apomorphine (Sigma-Aldrich, A 4393, PubChem CID 2215, top concentration 500 uM, then 1:2 dilution in duplicate) Assay Steps: Three uL of enzyme were dispensed to 1536-well Greiner black solid bottom plates. Compounds and controls (23 nL) were transferred via Kalypsys PinTool. The plates were incubated for 15 min at room temperature, and then 1 uL of substrate/cofactor solution was added to start the reaction. The plates were immediately transferred to and read every 30 seconds for 4 min on ViewLux High-throughput CCD imager (Perkin-Elmer) using 360 nm excitation and 450 nm emission fluorescence protocol. The fluorescence intensity difference between the last and the first time points was used to compute reaction progress.
% is scaled to controls: 0 for no effect and ±100 for the full control effect; potency is read from the fitted curve at half-maximal effect.

For `CC(Nc1nc(N2CCCC2)nc2ccccc12)c1ccccc1` (stereo not given), the Potency was 31.6 µM (active).
In the case of `O=C(Oc1cccnc1)c1cc2ccccc2oc1=O`, the Potency is reported as 25.1 µM (active).
With `CCOC(=O)c1cnc2sccn2c1=O` the Potency was 25.1 µM (active).
`O=C(NCc1ccccn1)c1cc2ccccc2oc1=O` was tested, and the Potency was 31.6 µM (active).
With `O=C(NCc1ccccn1)c1cnc2sccn2c1=O` the Potency was 25.1 µM (active).
In the case of `CC(C(=O)N1CCOCC1)N1c2cccc3cccc(c23)S1(=O)=O` (stereo not given), the Potency is reported as 31.6 µM (active).
For `CCCc1[nH]nc2c1C(c1ccc(Br)s1)C(C#N)=C(N)O2` (stereo not given), the Potency was 20 µM (active).
In the case of `COc1ccc2c(c1OC)C(=O)N(c1ncn[nH]1)C2`, the Potency is reported as 31.6 µM (active).
With `COC(=O)C(C)Sc1ccc2nnc(-c3cccc(F)c3)n2n1` (stereo not given) the Potency was 25.1 µM (active).
`CSc1ccc(-c2c(C#N)c(N)nc3c2c(C)nn3-c2ccccc2)cc1` was tested, and the Potency was 31.6 µM (active).
In the case of `O=c1c2ccccc2oc2nc3n(c(=O)c12)CCCS3`, the Potency is reported as 25.1 µM (active).
For `O=C1C(c2[nH]c3ccccc3c2O)=Nc2ccccc21`, the Potency was 31.6 µM (active).
With `CCN(CC)CCCCn1c(-c2ccccc2)nc2c(N3CCOCC3)nc(C)nc21` the Potency was 20 µM (active).
In the case of `CCCCNc1nc(C)nc2c1nc(-c1ccccc1)n2CCCCN(CC)CC`, the Potency is reported as 25.1 µM (active).
`CCOc1ccccc1C1C(C(=O)OC)=CN(C)C=C1C(=O)OC` was tested, and the Potency was 25.1 µM (active).
In the case of `COC(=O)C1=CN(C)C=C(C(=O)OC)C1c1ccc(Cl)cc1Cl`, the Potency is reported as 31.6 µM (active).

Going from `Cc1ccc(C(CC(=O)O)Nc2nc(N3CCCCC3)nc(N3CCCCC3)n2)cc1` (stereo not given) to `CCc1c(O)nc(SCC(=O)N2CCCCC2)n(-c2ccccc2C)c1=O`, the “activity change, negative = inhibition” value rises from -1.92% to 7.14%.

First: CC(C)n1c(C(O)c2ccccc2)nc2ccccc21 (stereo not given)
Second: CCCn1c(C(O)c2ccc(OCC)cc2)nc2ccccc21 (stereo not given)
The “activity change, negative = inhibition” value of the first is higher: 12.2% for the first, 4.24% for the second.

First: C[N+](C)(C)CCCCCNCC12CC3CC(CC(C3)C1)C2
Second: COC(=O)[C@@H]1C[C@@]2(O)[C@@H](O)[C@@H](O)[C@@H](O)C[C@H]2N1Cc1ccc(C)s1
The “activity change, negative = inhibition” value of the first is lower: 3.87% for the first, 15% for the second.

Compared with `O=C(OCC(=O)c1cccs1)C1=COCCO1`, `O=C(c1ccccc1-c1ccccc1)N1CCOCC1` is lower in “activity change, negative = inhibition” value: 8.65% for the first, 8.37% for the second.

Compared with `CCOC(=O)c1cnc(-n2nc(C)cc2C)nc1-n1nc(C)cc1C`, `CCOC(=O)c1cc2n(c1C)-c1ccccc1C2=O` is higher in “activity change, negative = inhibition” value: -10.5% for the first, 3.78% for the second.

First: O=C(NCc1ccccn1)Nc1ccc(F)cc1
Second: O=C(Nc1ccncc1)c1cc2ccccc2o1
The “activity change, negative = inhibition” value of the first is lower: 7.82% for the first, 10.3% for the second.

Going from `O=C(NCc1ccccn1)c1c(O)c2c([nH]c1=O)CCCC2` to `O=C(CCSCCc1ccccn1)Nc1nccs1`, the “activity change, negative = inhibition” value rises from -2.63% to -2.41%.

Going from `Nc1ncc(-c2cc3ccccc3oc2=O)s1` to `CCc1nc2oc3ccccc3c(=O)c2c(=O)n1Cc1ccc(OC)cc1`, the “activity change, negative = inhibition” value falls from -2.43% to -5.68%.

First: Brc1cc(Br)c(Oc2cc(Br)c(Br)cc2Br)cc1Br
Second: CCn1ncc(Br)c1C(=O)Nc1cc(C)ccc1F
The “activity change, negative = inhibition” value of the first is lower: -9.08% for the first, 7.14% for the second.

Going from `COc1cccc2sc(Nc3nc(C)c(C(C)=O)s3)nc12` to `COC(=O)C1=C(C)N(C)C(C)=C(C(=O)OC)C1c1cccc(Br)c1`, the “activity change, negative = inhibition” value rises from -6.55% to -5.98%.

First: COC(=O)CNS(=O)(=O)c1ccc(Cc2ccc(S(=O)(=O)NCC(=O)OC)cc2)cc1
Second: CCOc1ccccc1N(CC(=O)Nc1ccccc1C(=O)OC)S(C)(=O)=O
The “activity change, negative = inhibition” value of the first is higher: 3.44% for the first, -13.6% for the second.

First: CC(=O)OCC(COC(C)=O)OC(C)=O
Second: CC(=O)CC(C)C
The “activity change, negative = inhibition” value of the first is lower: 3.21% for the first, 5.18% for the second.

Compared with `CNC(=O)C1(C)C=CC2(CCCCC2)N1C(C)=O` (stereo not given), `CC(=O)N(CC1CCCO1)C1(C(=O)NC2CCCC2)CCCCC1` (stereo not given) is higher in “activity change, negative = inhibition” value: 5.61% for the first, 11.9% for the second.

Going from `CC(C(=O)Nc1ccccc1-c1ccccc1)N1CCOCC1` (stereo not given) to `CC(=O)c1c(N2CCOCC2)nc(=S)n(Cc2ccccc2)c1C`, the “activity change, negative = inhibition” value falls from 12.3% to 6.31%.

First: COc1ccc(C2C3=C(CC(C)(C)CC3=O)Oc3ncn4nc(-c5cccnc5)nc4c32)cc1OC (stereo not given)
Second: CCCc1[nH]nc2c1C(c1ccc(OC(=O)c3ccco3)cc1)C(C#N)=C(N)O2 (stereo not given)
The “activity change, negative = inhibition” value of the first is higher: 6.85% for the first, 3.66% for the second.

First: CCCc1[nH]nc2c1C(C1CC=CCC1)C(C#N)=C(N)O2 (stereo not given)
Second: CCOC(=O)C1=C(CC)Nc2ccccc2N=C1NC(=O)c1cccc(S(=O)(=O)N2CCCC2)c1
The “activity change, negative = inhibition” value of the first is lower: -17.4% for the first, -10.6% for the second.

First: Cc1ccc(Cn2ccc(NC(=O)C3C4CCC(C4)C3C(=O)O)n2)cc1 (stereo not given)
Second: CC1CCN(C(=O)CSc2ccc3nnc(-c4cccc(F)c4)n3n2)CC1
The “activity change, negative = inhibition” value of the first is higher: -2.8% for the first, -12.3% for the second.

First: CCOc1ccc(-c2nnc3ccc(SC)nn23)cc1
Second: CCOC(=O)CN1C(=O)C(O)(CC(=O)c2ccccn2)c2ccccc21 (stereo not given)
The “activity change, negative = inhibition” value of the first is lower: -6.07% for the first, -5.79% for the second.

Compared with `Cc1ccccc1C(=O)NCCN=C1NS(=O)(=O)c2ccccc21`, `CCN(CC)S(=O)(=O)c1cccc(C(=O)Nc2ccccc2)c1` is higher in “activity change, negative = inhibition” value: -2.36% for the first, 2.56% for the second.

First: O=C(c1csnn1)N1CCC[C@@]2(CCN(Cc3nccs3)C2)C1
Second: COc1ccc(S(=O)(=O)N2CCCC(C(=O)N3CCN(C)CC3)C2)cc1C (stereo not given)
The “activity change, negative = inhibition” value of the first is lower: 7.36% for the first, 10.7% for the second.

Going from `CCC(=O)c1ccc(OCC(O)CN2CC(C)OC(C)C2)cc1` (stereo not given) to `CCCCOCCCNC(=O)c1ccccc1OCC`, the “activity change, negative = inhibition” value rises from 0.889% to 1.37%.

First: C[C@@H]1O[C@@H](OC[C@H]2O[C@@H](Oc3c(-c4cccc(O)c4O)oc4cc(O)cc(O)c4c3=O)[C@H](O)[C@@H](O)[C@@H]2O)[C@H](O)[C@H](O)[C@H]1O
Second: Cc1c(O)cc(O)c2c(=O)c(-c3ccc(O)cc3)coc12
The “activity change, negative = inhibition” value of the first is lower: -17.4% for the first, 1.02% for the second.

Compared with `O=c1c2ccccc2oc2nc(C3CCCCC3)n(Cc3ccco3)c(=O)c12`, `COc1ccccc1C(=O)Oc1ccc(N2C(=O)CCC2=O)cc1` is lower in “activity change, negative = inhibition” value: -7.64% for the first, -11.2% for the second.

Going from `CN(C)/C=C1/Nc2ccccc2C1=O` to `CCCCNc1nc2c(c(=O)[nH]c(=O)n2C)n1CCOc1ccccc1`, the “activity change, negative = inhibition” value rises from -21.3% to 9.4%.

Going from `O=S(=O)(O)CCN1CCOCC1` to `O=S(=O)(N1CCOCC1)N1CCN(c2ccccc2F)CC1`, the “activity change, negative = inhibition” value falls from 1.92% to 0.766%.

For `CC12CN3CC(C)(CN(C1)C3c1ccc(Cl)cc1Cl)C2=O` (stereo not given), the “activity change, negative = inhibition” value was 4.79%.

First: OCCCNCc1ccccn1
Second: C[C@@H](c1ccccc1)N1C(=O)[C@H]2[C@H]3[C@H](O)[C@H](O)C/C(=N/OC[C@@H](O)COCc4ccco4)[C@@H]3CC[C@@H]2C1=O
The activity change, negative = inhibition of the first is lower: -1.43% [at 11.4 µM] for the first, 1.97% [at 11.4 µM] for the second.

`C[N+]1(CCN=C=NC2CCCCC2)CCOCC1` gave an activity change, negative = inhibition of -0.294% [at 11.4 µM].

— PubChem BioAssay AID893 (National Center for Advancing Translational Sciences (NCATS), 2007)
